This is part of a sample that, as a whole, favours compounds with a hit. Of some 83,000 tested, about 20% had one in any assay.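 48-hour exposure, single concentration, 96-well plates; percent growth endpoint where 0 means no net growth. Active: below 10.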 Calls of active or inactive are those of the source.
Columns and labels:
Test in all cases: NCI-60 one-dose screen, 48 h (100 = growth as untreated, 0 = no growth, -100 = all killed)
Details in all cases: 10 µM unless noted
SR leukemia = tested on: SR leukemia
RPMI-8226 leukemia = tested on: RPMI-8226 leukemia
OVCAR-8 ovarian = tested on: OVCAR-8 ovarian
OVCAR-5 ovarian = tested on: OVCAR-5 ovarian
OVCAR-4 ovarian = tested on: OVCAR-4 ovarian
SK-OV-3 ovarian = tested on: SK-OV-3 ovarian
IGROV1 ovarian = tested on: IGROV1 ovarian
OVCAR-3 ovarian = tested on: OVCAR-3 ovarian
HS 578T breast = tested on: HS 578T breast
NCI/ADR-RES ovarian = tested on: NCI/ADR-RES ovarian
T-47D breast = tested on: T-47D breast
BT-549 breast = tested on: BT-549 breast
MDA-MB-435 melanoma = tested on: MDA-MB-435 melanoma
SW-620 colon = tested on: SW-620 colon
MCF7 breast = tested on: MCF7 breast
HCT-116 colon = tested on: HCT-116 colon
HCC-2998 colon = tested on: HCC-2998 colon
KM12 colon = tested on: KM12 colon

Measured: growth

Oc1ccc(Cl)cc1/C=N\NC(=S)N/N=C/c1cc(Cl)ccc1O
inactive: SR leukemia 20.2% | RPMI-8226 leukemia 29.8% | OVCAR-8 ovarian 17.6% | OVCAR-5 ovarian 69.7% | OVCAR-4 ovarian 29.6% | SK-OV-3 ovarian 58.6% | IGROV1 ovarian 22.2% | OVCAR-3 ovarian 12.7% | HS 578T breast 57.9% | NCI/ADR-RES ovarian 14.7% | T-47D breast 49.9% | BT-549 breast 52.7% | MDA-MB-435 melanoma 33.9% | SW-620 colon 50.3% | MCF7 breast 28.3% | HCT-116 colon 16% | HCC-2998 colon 41.3% | KM12 colon 28.6%

C=C(C)[C@@H]1CC[C@]2(C(=O)O)CC[C@]3(C)[C@H](CC[C@@H]4[C@@]5(C)CCC(NC(=O)c6cccc(OC(C)=O)c6OC(C)=O)C(C)(C)[C@@H]5CC[C@]43C)[C@@H]12 (stereo partly specified)
inactive: OVCAR-8 ovarian 10.7% | OVCAR-4 ovarian 12.9% | OVCAR-3 ovarian 11.8% | HS 578T breast 15.8% | T-47D breast 20.9% | BT-549 breast 16.5% | HCC-2998 colon 12% | KM12 colon 12.1%
active: SR leukemia 3.23% | RPMI-8226 leukemia -17.8% | OVCAR-5 ovarian 1.76% | SK-OV-3 ovarian 6.71% | IGROV1 ovarian 5.12% | NCI/ADR-RES ovarian 8.44% | MDA-MB-435 melanoma -56.4% | SW-620 colon 2.79% | MCF7 breast 4.17% | HCT-116 colon -38.6%

N#CC1=C(N)Oc2c(sc3c(Br)cccc23)C1c1ccc(Cl)cc1 (stereo unspecified)
active: SR leukemia 4.58% | OVCAR-3 ovarian 0.89% | NCI/ADR-RES ovarian 0.969% | MDA-MB-435 melanoma -23.2%
inactive: RPMI-8226 leukemia 12.6% | OVCAR-8 ovarian 23% | OVCAR-5 ovarian 26.3% | OVCAR-4 ovarian 61.2% | SK-OV-3 ovarian 27.1% | IGROV1 ovarian 27.2% | HS 578T breast 26.4% | T-47D breast 26.3% | BT-549 breast 41% | SW-620 colon 27.3% | MCF7 breast 10% | HCT-116 colon 13.7% | HCC-2998 colon 10.9% | KM12 colon 26.4%

CCCCCC(/C=N\NC(=S)N/N=C/C(=C/c1ccccc1)CCCCC)=C\c1ccccc1
inactive: SR leukemia 56.2% | RPMI-8226 leukemia 44.7% | OVCAR-8 ovarian 64.4% | OVCAR-5 ovarian 105% | OVCAR-4 ovarian 56.2% | SK-OV-3 ovarian 85.9% | IGROV1 ovarian 64.1% | OVCAR-3 ovarian 26.2% | HS 578T breast 73.8% | NCI/ADR-RES ovarian 60.2% | T-47D breast 83.9% | BT-549 breast 83.4% | MDA-MB-435 melanoma 81.6% | SW-620 colon 81.2% | MCF7 breast 75.9% | HCT-116 colon 53.3% | HCC-2998 colon 64.6% | KM12 colon 66.7%

CCOc1ccc(NC(=O)CSc2oc(-c3ccccc3)nc2S(=O)(=O)c2ccc(C)cc2)cc1
inactive: SR leukemia 41.3% | RPMI-8226 leukemia 71.3% | OVCAR-8 ovarian 40.2% | OVCAR-5 ovarian 101% | OVCAR-4 ovarian 51.1% | SK-OV-3 ovarian 83.3% | IGROV1 ovarian 95% | OVCAR-3 ovarian 56.8% | HS 578T breast 59.9% | NCI/ADR-RES ovarian 58.9% | T-47D breast 57.4% | BT-549 breast 94% | MDA-MB-435 melanoma 87.4% | SW-620 colon 74.3% | MCF7 breast 61.9% | HCT-116 colon 23.8% | HCC-2998 colon 82.6% | KM12 colon 65.4%

COc1cccc(CNc2ccc3ncnc(Nc4ccc(F)c(Cl)c4)c3c2)c1
inactive: SR leukemia 50.5% | RPMI-8226 leukemia 68.3% | OVCAR-8 ovarian 59.3% | OVCAR-5 ovarian 72.2% | OVCAR-4 ovarian 60.6% | SK-OV-3 ovarian 42.6% | IGROV1 ovarian 36.8% | OVCAR-3 ovarian 53.8% | HS 578T breast 87.4% | NCI/ADR-RES ovarian 54.7% | T-47D breast 51.3% | BT-549 breast 86.8% | MDA-MB-435 melanoma 78.3% | SW-620 colon 76.6% | MCF7 breast 65.2% | HCT-116 colon 64.9% | HCC-2998 colon 86.4% | KM12 colon 76.6%

NC(=O)C(=O)c1ccccc1NC=O
inactive: SR leukemia 113% | RPMI-8226 leukemia 105% | OVCAR-8 ovarian 95.4% | OVCAR-5 ovarian 102% | OVCAR-4 ovarian 98.4% | SK-OV-3 ovarian 97.4% | IGROV1 ovarian 94.8% | OVCAR-3 ovarian 110% | HS 578T breast 109% | NCI/ADR-RES ovarian 89.6% | T-47D breast 106% | BT-549 breast 107% | MDA-MB-435 melanoma 101% | SW-620 colon 101% | MCF7 breast 99.5% | HCT-116 colon 93.1% | HCC-2998 colon 107% | KM12 colon 98.6%

c1ccc(Cn2cc3c(c2)-c2oncc2CC3)cc1
active: RPMI-8226 leukemia 8.25% | OVCAR-3 ovarian -23.8% | HS 578T breast 1.9% | NCI/ADR-RES ovarian 0.523% | MDA-MB-435 melanoma -34.7% | HCT-116 colon 9.28% | HCC-2998 colon 4.68%
inactive: SR leukemia 39.3% | OVCAR-8 ovarian 36.4% | OVCAR-5 ovarian 25.1% | OVCAR-4 ovarian 64.1% | SK-OV-3 ovarian 13.5% | IGROV1 ovarian 34.9% | T-47D breast 42.1% | BT-549 breast 82.9% | SW-620 colon 23.9% | MCF7 breast 18.8% | KM12 colon 13.6%

Cc1ccc(/C=C2\COc3ccc(O)cc3C2=O)cc1
active: RPMI-8226 leukemia -1.31%
inactive: SR leukemia 12.7% | OVCAR-8 ovarian 91.7% | OVCAR-5 ovarian 102% | OVCAR-4 ovarian 93.3% | SK-OV-3 ovarian 126% | IGROV1 ovarian 95.1% | OVCAR-3 ovarian 101% | HS 578T breast 97.5% | NCI/ADR-RES ovarian 101% | T-47D breast 88.9% | BT-549 breast 79.1% | MDA-MB-435 melanoma 75.8% | SW-620 colon 47.9% | MCF7 breast 12.8% | HCT-116 colon 59.5% | HCC-2998 colon 112% | KM12 colon 46.6%

CCCCCCCCCc1ccc(OCCOCCOCCOCCOCCOCCOCCOCCOCCO)cc1
inactive: OVCAR-5 ovarian 48.3% | OVCAR-4 ovarian 22.4% | SK-OV-3 ovarian 110% | IGROV1 ovarian 24.4% | T-47D breast 116% | SW-620 colon 19.1% | MCF7 breast 10.9% | HCT-116 colon 11% | HCC-2998 colon 23.3% | KM12 colon 13.3%
active: SR leukemia -2.84% | RPMI-8226 leukemia -12.1% | OVCAR-8 ovarian 9.01% | OVCAR-3 ovarian 2.54% | HS 578T breast 8.85% | NCI/ADR-RES ovarian 1.74% | BT-549 breast -9.07% | MDA-MB-435 melanoma 7.48%

Nc1n[nH]c2ccc([C@H]3[C@@H]4C5CCC(C5)[C@@H]4c4c(ccc5[nH]ncc45)N3S(=O)(=O)C3CC3)cc12 (stereo partly specified)
inactive: SR leukemia 11.3% | OVCAR-8 ovarian 17.4% | OVCAR-5 ovarian 23.4% | OVCAR-4 ovarian 30.3% | SK-OV-3 ovarian 52.7% | IGROV1 ovarian 18.8% | HS 578T breast 22.7% | T-47D breast 64.6% | SW-620 colon 21.9% | MCF7 breast 13.1% | HCC-2998 colon 18.4%
active: RPMI-8226 leukemia 4.56% | OVCAR-3 ovarian -38.8% | NCI/ADR-RES ovarian 0.763% | BT-549 breast -2.63% | MDA-MB-435 melanoma -35.3% | HCT-116 colon 4.97% | KM12 colon 7.27%

COc1ccc(Cc2cnc(NC(=O)c3cc(C)oc3C)s2)cc1
inactive: SR leukemia 14.1% | RPMI-8226 leukemia 51.9% | OVCAR-8 ovarian 45.3% | OVCAR-5 ovarian 53.6% | OVCAR-4 ovarian 58.5% | SK-OV-3 ovarian 49.1% | IGROV1 ovarian 44.6% | OVCAR-3 ovarian 15% | HS 578T breast 24.5% | NCI/ADR-RES ovarian 20.6% | T-47D breast 31.8% | BT-549 breast 50.7% | SW-620 colon 27.9% | MCF7 breast 21.6% | HCT-116 colon 25.1% | HCC-2998 colon 60.9% | KM12 colon 25.4%
active: MDA-MB-435 melanoma 0.623%

CCOc1nc(-c2ccccc2)cc2c(O)c(C(=O)N/N=C/c3ccccc3)[nH]c(=O)c12
active: HCC-2998 colon 8.59%
inactive: SR leukemia 95.2% | RPMI-8226 leukemia 97.6% | OVCAR-8 ovarian 106% | OVCAR-5 ovarian 111% | OVCAR-4 ovarian 119% | SK-OV-3 ovarian 109% | IGROV1 ovarian 36% | OVCAR-3 ovarian 103% | HS 578T breast 104% | NCI/ADR-RES ovarian 104% | T-47D breast 110% | BT-549 breast 167% | MDA-MB-435 melanoma 123% | SW-620 colon 100% | MCF7 breast 101% | HCT-116 colon 111% | KM12 colon 109%

COc1ccc(C(C)=O)cc1S(=O)(=O)Nc1c(N)nc(SC)[nH]c1=O
inactive: SR leukemia 103% | RPMI-8226 leukemia 96.6% | OVCAR-8 ovarian 105% | OVCAR-5 ovarian 104% | OVCAR-4 ovarian 108% | SK-OV-3 ovarian 124% | IGROV1 ovarian 102% | OVCAR-3 ovarian 103% | HS 578T breast 96.9% | NCI/ADR-RES ovarian 103% | T-47D breast 116% | BT-549 breast 117% | MDA-MB-435 melanoma 97.7% | SW-620 colon 101% | MCF7 breast 92.9% | HCT-116 colon 100% | HCC-2998 colon 99% | KM12 colon 96.7%

COC(=O)Nc1nc2ccc(S(=O)c3ccccc3)cc2[nH]1 (stereo unspecified)
inactive: SR leukemia 23.4% | RPMI-8226 leukemia 75.6% | OVCAR-8 ovarian 80.3% | OVCAR-5 ovarian 92.8% | OVCAR-4 ovarian 84.4% | SK-OV-3 ovarian 81.1% | IGROV1 ovarian 67.8% | OVCAR-3 ovarian 57.9% | HS 578T breast 62% | NCI/ADR-RES ovarian 53.3% | T-47D breast 89.1% | BT-549 breast 77.9% | SW-620 colon 27.2% | MCF7 breast 44.1% | HCT-116 colon 39.4% | HCC-2998 colon 74.1% | KM12 colon 31.6%
active: MDA-MB-435 melanoma -33.4%

COc1ccc(Nc2ncc(Br)c(NCCCNC(=O)C3CCCC3)n2)cc1
inactive: SR leukemia 47% | RPMI-8226 leukemia 49.3% | OVCAR-8 ovarian 36.7% | OVCAR-5 ovarian 54.6% | OVCAR-4 ovarian 56.7% | SK-OV-3 ovarian 30.6% | IGROV1 ovarian 14.1% | OVCAR-3 ovarian 46.6% | HS 578T breast 29.2% | NCI/ADR-RES ovarian 51.5% | T-47D breast 77.5% | BT-549 breast 40.4% | MDA-MB-435 melanoma 63% | SW-620 colon 41.2% | MCF7 breast 41.8% | HCT-116 colon 23.6% | HCC-2998 colon 69.7% | KM12 colon 23%

N#Cc1nc(-c2ccc(Cl)cc2)oc1S(=O)(=O)N1CCN(c2ccc(F)cc2)CC1
inactive: SR leukemia 23.9% | RPMI-8226 leukemia 88.4% | OVCAR-8 ovarian 82.3% | OVCAR-5 ovarian 108% | OVCAR-4 ovarian 106% | SK-OV-3 ovarian 98.3% | IGROV1 ovarian 78.8% | OVCAR-3 ovarian 108% | HS 578T breast 103% | NCI/ADR-RES ovarian 101% | T-47D breast 89.3% | BT-549 breast 100% | MDA-MB-435 melanoma 100% | SW-620 colon 72.8% | MCF7 breast 83.5% | HCT-116 colon 78.7% | HCC-2998 colon 99.4% | KM12 colon 102%

Source: PubChem BioAssay (NCI)
